# Most compounds without a hit are left out; they make up all but 17% or so of the library.
# DT40 TDP1 CPT = growth inhibition of DT40 Tdp1-/-;hTDP1 cells with camptothecin (screen for TDP1 inhibitors) | chicken DT40 Tdp1-/-;hTDP1 cells + 20 nM CPT, ATP luminescence, 48 h | Potency, µM (series often up to 46.2 µM), usual class: inhibitors | 12% of 420,000 active; note: nearly all actives have a fitted effect of over 55% in size
#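 Chicken DT40 Tdp1-/- cells complemented with human TDP1, 400 cells/well, exposed to compounds plus 20 nM camptothecin for at least 48 h at 37 C; viability read as ATP content by CellTiter-Glo luminescence.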
# TDP1 cell noCPT = qHTS for Inhibitors of human tyrosyl-DNA phosphodiesterase 1 (TDP1): qHTS in cells in absence of CPT. 15% of 420,000 active. AID 686978, 2013. DT40 Tdp1-/- hTDP1 cells, no CPT, ATP luminescence, 48 h. Potency, µM (series often up to 46.2 µM), usual class: inhibitors; note: nearly all actives have a fitted effect of over 55% in size
#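 Camptothecin absent (DMSO only). Human TDP1-complemented DT40 knockout cells, 400 cells/well, 37 °C for minimum 48 hr; ATP measured via CellTiter-Glo, 30 min dark incubation, luminescence.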
# TDP1 block = blocks human tyrosyl-DNA phosphodiesterase 1; recombinant TDP1, AlphaScreen DNA substrate cleavage; Potency, µM (doses to about 130 µM), hits mostly inhibitors; 0.28% of 350,000 active; note: nearly all actives have a fitted effect of over 40% in size
#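 Here, a 5' biotin and 3' phosphotyrosine-FITC DNA oligonucleotide reports Tdp1 activity: intact substrate bridges AlphaScreen beads, while cleavage leaves a 3' phosphate and drops signal. All incubations at room temperature.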
# ClpP mod = qHTS Assay for Activators of ClpP | AID 651965, 2013 | 1.9% of 340,000 active | ATP-dependent Clp protease proteolytic subunit (Bacillus subtilis (strain 168)), P80244 | Potency, µM (titrated, usually from 57.5 µM) | purified B. subtilis ClpP, FRET peptide cleavage, 20 min; active = well fitted falling curve with a large enough effect; inconclusive = small, poorly fitted or top-dose-only effect; inactive = no such curve, though single readings can be large or run the other way; note: the source files actives as falling curves though it sought activators and does not explain the sign; nearly all actives have a fitted effect of over 65% in size
#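 Buffer: 100 mM Tris/HCl pH8, 100 mM KCl, 0.05% low protease BSA, 2.5% glycerol, 0.01% Tween-20. ClpP 10 microg/mL final; 20 min RT; delta FRET normalized to ADEP and DMSO controls.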
# Numbers stand for hits; 0 = inactive; ? = inconclusive; - = no result given; ! = not confirmed by another sample; [ ] = remark or other dose. Unless noted, calls come from the whole dose curve; as a rule, active = well fitted curve in the direction sought with a large enough effect; inconclusive = small, poorly fitted or top-dose-only effect, or another doubt; inactive = no such curve, though single readings can be large; an effect the other way counts as inactive or inconclusive.
SMILES,DT40 TDP1 CPT,TDP1 cell noCPT,TDP1 block,ClpP mod
O=S(=O)(NCc1nnc2c(C(F)(F)F)cc(Cl)cn12)c1ccccc1,0,0,0,0
COC(=O)c1c(C)[nH]c(C(=O)COC(=O)Cn2cc(C(F)(F)F)ccc2=O)c1C,?,0,0,0
CCCCCOC(=O)C1=C(C)Nc2nnnn2C1c1ccccc1Cl (stereo not given),?,21µM,0,0
CC(CCc1ccccc1)NC(=O)C1CCCN(c2nnc(-n3cccc3)s2)C1 (stereo not given),18µM,?,0,0
COCCn1c(C)cc(C2=NNC(=NC(C)(C)C)SC2)c1C,0,18.4µM,0,-
Cc1csc(SCC(=O)NCc2ccccc2)n1,0,0,0,-
COC(=O)c1ccc2nc(-c3ccc(C#N)cc3)c(Cc3cccc(F)c3)n2c1,15µM,18µM,-,0
CC(C)NC(=O)c1cc(C2CCCCN2S(=O)(=O)c2ccccc2)on1 (stereo not given),0,0,-,0
CCCCN(CCCC)S(=O)(=O)c1ccc2oc(C(=O)NCc3ccccc3)c(C)c2c1,10.3µM,14.6µM,0,0
COc1ccc(C(OCCN2CCC[C@H](C(=O)O)C2)(c2ccc(OC)cc2)c2ccc(OC)cc2)cc1,-,-,0,-
O=C(CCl)c1ccc2c(c1)CCN2C(=O)C1CCCCC1,1.3µM,1.6µM,0,?
COc1ccc(-c2noc(Cc3ccc(Cl)cc3)n2)cc1OC,10µM,?,0,0
Cc1ccc(-c2nc3ccccn3c2Nc2ccccc2C)o1,?,16µM,0,0
Cc1ccc(NNC(=O)Nc2ccc(Cl)cc2)nn1,21µM,?,-,-
Cc1ccc(N2C(S)=C(C#N)C(=O)NC2c2ccco2)cc1 (stereo not given),23µM,?,0,0
Cc1c(C(=O)N2CCC(C(N)=O)CC2)oc2ccc(Br)cc12,0,0,0,-
O=C(NCc1ccccc1Cl)c1ccc2c(c1)N(Cc1ccccc1)C(=O)CS2,23.1µM,?,0,0
CN1CCN(c2ccc(CNC(=O)C3Cc4c(-c5ccc6c(c5)OCO6)ccnc4O3)cc2)CC1 (stereo not given),0,?,-,0
COc1ccc2cc3cc(C(=O)NCc4cccs4)oc3nc2c1,0,?,32µM,0
CCCN(C(=O)CCl)C1=CCCCC1,18µM,13µM,0,0
O=C(NCCCNC(=O)c1cccs1)c1cccs1,8.2µM,9.2µM,0,0
CCOc1ccc(OCC)c(NC(=O)Cn2nc(CC)n3c(cc4sccc43)c2=O)c1,?,?,0,0
CO[C@H]1[C@H](O[C@H]2O[C@@H](C)[C@@H](O[C@@H]3C[C@](C)(O)[C@H](O)[C@H](C)O3)[C@@H](N(C)C)[C@@H]2O)[C@@H](CC=O)C[C@@H](C)[C@@H](O[C@H]2CC[C@H](N(C)C)[C@H](C)O2)/C=C\C=C/C[C@@H](C)OC(=O)C[C@H]1O,-,-,0[21 µM],-
Cc1ccc(C(=O)NCCCN2CCOCC2)c(Cl)c1,0,0,-,-
COc1cccc2c1C(=O)c1c(O)c3c(c(O)c1C2=O)CC(O)(C(=O)CO)CC3OC1CC(N(C)C)C(O)C(C)O1 (stereo not given),0.0146µM,0.146µM,-,0
SMILES,DT40 TDP1 CPT,TDP1 cell noCPT,TDP1 block,ClpP mod
O=C(c1c[nH]c(C(=O)C(Cl)(Cl)Cl)c1)c1c(F)cccc1F,?,20.6µM,-,-
COC(=O)C1=C(C)Nc2nnnn2C1c1ccccc1Cl (stereo not given),0,0,0,0
COc1ccc2c(c1)O[C@@H](c1cccc(C(F)(F)F)c1)[C@H](OC(=O)NS(=O)(=O)c1ccc(F)cc1)C2=O,-,-,0,-
C=CCc1cccc2cc(C(=O)Nc3ccc(F)cc3)c(=O)oc12,0,0,0,0
COc1ccc(CC(=O)Nc2c(C(=O)Nc3ccccc3F)oc3ccccc23)cc1,0,0,0,0
CCOC(=O)c1sc(-c2ccc(Cl)cc2Cl)nc1O,26µM,18µM,0,-
Cc1ccc(C(C)C)c(OCC(=O)Nc2cc(-c3nc4ccccc4[nH]3)ccc2C)c1,4.6µM,3.7µM,0,0
CN(C)S(=O)(=O)c1cccc(NC(=O)COC(=O)c2ccc3ccccc3n2)c1,0,0,0,0
CCCCn1c(NCc2ccc(N(C)C)cc2)nc2ccccc21,26µM,26µM,0,0
Cc1ccc(NC(=O)CSc2nc(=O)n(CCCN3CCOCC3)c3c2CCCC3)cc1,0,0,0,0
CCCCN(CC)CCNC(=O)c1cc2c(-c3ccccc3F)nn(C)c2s1,16µM,?,-,0
CCC(CC(C)(C)O)C(=O)NNC(=S)Nc1ccccc1 (stereo not given),0,0,0,-
COc1ccccc1OCC(=O)Nc1cc(S(=O)(=O)N2CCOCC2)ccc1N1CCCCC1,18µM,15µM,0,0
O=C(CNc1cccc2ccccc12)N/N=C/c1ccc([N+](=O)[O-])o1,6.5µM,4.1µM,0,0
O=C(NNc1ccccc1)c1ccc(Cl)c(Cl)c1,0,0,-,0
CC[C@H](C)[C@H](NC(=O)[C@@H](NC(=O)[C@@H](CC(=O)NO)Cc1ccccc1)[C@@H](C)CC)C(=O)O,-,-,0,-
Cc1c(Cl)cccc1NS(=O)(=O)c1ccc(NS(=O)(=O)c2ccc3c(c2)OCCO3)cc1,0,0,-,0
CCN(CC)S(=O)(=O)c1ccc2oc(SCC3CN=C(c4ccc(OC)cc4)S3)nc2c1 (stereo not given),?,16µM,0,0
Cc1ccc(CNC(=O)c2nnn(CC(=O)Nc3cc(C)cc(C)c3)c2N)cc1,0,0,0,0
CCOC(=O)c1ccc(N2C(=O)c3n[nH]c(C)c3C2c2cccc(Br)c2)cc1 (stereo not given),?,?,0,0
Cc1ccc(Cc2nc3ccccc3nc2SCC(=O)N2CCN(c3ccccc3)CC2)cc1,0,0,0,0
CNCCCOc1ccc(C(C)(C)c2ccccc2)cc1,-,-,0,-
C[C@@H]1[C@H](c2ccccc2)OCCS(=O)(=O)N1Cc1cccc(Cl)c1,?,13µM,-,0
O=C1COc2cc(S(=O)(=O)CCC(=O)N3CCN(c4ccccc4F)CC3)c(Cl)cc2N1,-,-,0,0
COc1cccc(N2CCN(C(=O)C3CCC(CNS(=O)(=O)c4ccc(Br)s4)CC3)CC2)c1 (stereo not given),7.3µM,6.5µM,0[12.3 µM],0
CC1=C(O)C(=O)C(C2=C(O)C(=O)C(C)=C(O)C2=O)=C(O)C1=O,0,0,-,0

# High-throughput results from PubChem.
